RGS12 GoLoco inh – RGS12 GoLoco-Gai1 interaction inhibition; 230,000 compounds, 0.44% hits; Gai1:RGS12 GoLoco peptide FP, rhodamine, 10 min; Potency, µM (highest dose often 61.6 µM), without a hit: at the highest dose activity, negative = inhibition, usual class: inhibitors; P63096; active = well fitted inhibition curve with a large enough effect, not every such curve was filed as active; inactive = no such curve, though single readings can be large or run the other way; also: potency is read from the fitted curve at half-maximal effect; nearly all actives have a fitted effect of over 30% in size
NPSR antag – blocks cAMP signaling of the human neuropeptide S receptor; Q6W5P4; Potency, µM (series often up to 38.3 µM), without a hit: top-dose activity change, negative = inhibition, most hits filed as inhibitors; 220,000 compounds, 1% hits; CHO-NPSR cells, cAMP TR-FRET, antagonist mode; also: potency is read from the fitted curve at half-maximal effect; nearly all actives have a fitted effect of over 50% in size
ALDH1A1 inh – ALDH1A1 (human) enzyme inhibition; Potency, µM (series often up to 75.3 µM), without a hit: at the top dose activity, negative = inhibition, most hits filed as inhibitors; AID 1030; Purified ALDH1A1, NADH fluorescence, propionaldehyde substrate; 220,000 compounds, 7.3% hits; active = well fitted inhibition curve with a large enough effect, not every such curve was filed as active; inconclusive = small, poorly fitted or top-dose-only effect, or another doubt; inactive = no such curve, though single readings can be large or run the other way;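 also: potency is read from the fitted curve at half-maximal effect; plate controls were no enzyme wells and a reference inhibitor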
Target sequence (P00352 whole entry, looked up): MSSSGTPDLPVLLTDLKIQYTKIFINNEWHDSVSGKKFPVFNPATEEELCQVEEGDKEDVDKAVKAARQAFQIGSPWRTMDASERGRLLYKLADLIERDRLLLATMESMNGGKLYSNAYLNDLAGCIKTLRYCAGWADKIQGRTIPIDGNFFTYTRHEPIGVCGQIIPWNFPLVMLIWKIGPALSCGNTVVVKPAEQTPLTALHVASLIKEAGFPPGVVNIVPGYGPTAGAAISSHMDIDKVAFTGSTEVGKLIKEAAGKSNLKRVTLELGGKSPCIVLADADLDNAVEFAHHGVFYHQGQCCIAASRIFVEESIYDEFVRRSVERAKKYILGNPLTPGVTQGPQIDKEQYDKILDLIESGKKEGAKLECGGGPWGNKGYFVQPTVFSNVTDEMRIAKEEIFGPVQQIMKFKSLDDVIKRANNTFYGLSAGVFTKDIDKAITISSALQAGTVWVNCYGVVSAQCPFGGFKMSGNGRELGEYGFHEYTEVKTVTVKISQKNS
FBPA coupling cs – inhibits coupling enzyme system, counter-screen for aldolase hits. coupling enzyme system counterscreen, AmpLite Red fluorescence. activity change, negative = inhibition, % at 58.2 µM, hits read low. 290,000 compounds, 0.67% hits; in the data active = activity change below about -30%
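Final compound at 57.5 uM, incubated 10 min at RT with coupling enzyme reagent (glyceraldehyde-3-phosphate), then 20 min with substrate and AmpLite Red detection. Fluorescence read at 525/598 nm; tests interference with the coupling assay, not aldolase inhibition.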
JMJD2E inh – blocks human JMJD2E demethylase activity; Potency, µM (doses to about 57.1 µM), without a hit: top-dose activity change, negative = inhibition, hits mostly inhibitors; JMJD2E catalytic domain, FDH-coupled NADH fluorescence (FDH is formaldehyde dehydrogenase); AID 2147; 230,000 compounds, 1.6% hits; active = well fitted inhibition curve with a large enough effect, not every such curve was filed as active; inconclusive = small, poorly fitted or top-dose-only effect, or another doubt; inactive = no such curve, though single readings can be large or run the other way;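 also: potency is read from the fitted curve at half-maximal effect; 0% = wells with enzyme and -100% = buffer wells without enzyme; nearly all actives have a fitted effect of over 50% in size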
Sfp PPTase inh – Sfp phosphopantetheinyl transferase inhibition; Potency, µM, for the others: largest response in the series, negative = inhibition, actives largely listed as inhibitors; Q9F4F7; AID 1490; 310,000 compounds, 3.5% hits; Biochemical Sfp PPTase activity, qHTS;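 also: the enzyme is Sfp with the accession as filed and its product quenches rhodamine fluorescence; potency is read from the fitted curve at half-maximal effect; 0% = enzyme reaction without inhibitor and -100% = no enzyme wells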
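Reaction rates are the 30-min fluorescence difference (ex 525, em 598 nm) in wells containing 15 nM Sfp, 5 uM rhodamine-CoA and 12.5 uM BHQ-2-YbbR at pH 7.6 with 10 mM MgCl2.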
Starred values were filed as active, the others as inactive; ? = inconclusive; . = no result given; ! = repeats disagree; [ ] = dose if it differs, or a comment. Most compounds without a hit are left out; they make up all but 8.5% or so of the library. Unless noted, calls follow the shape of the dose curve; as a rule, active = well fitted curve in the direction sought with a large enough effect; inconclusive = small, poorly fitted or top-dose-only effect, or another doubt; inactive = no such curve, though single readings can be large; an effect the other way counts as inactive or inconclusive. Unless noted, % is scaled to controls: 0 for no effect and ±100 for the full control effect.

SMILES | RGS12 GoLoco inh | NPSR antag | ALDH1A1 inh | FBPA coupling cs | JMJD2E inh | Sfp PPTase inh
CN(C)[C@H]1C(=O)C(C(N)=O)=C(O)[C@]2(O)C(=O)C3=C(O)c4c(O)cccc4[C@@](C)(O)[C@H]3C[C@@H]12 | 3%[21.6 µM] | . | -9%[20.9 µM] | -10 | 11µM* | -12%
CCCCCC[C@H]1C(=O)O[C@H](C)[C@H](NC(=O)c2cccc(NC=O)c2O)C(=O)O[C@@H](C)[C@H]1OC(=O)CC(C)C | 6%[21.6 µM] | . | -14%[20.9 µM] | 4 | ? | 12%
Cc1cccc(-n2c(O)c(/C=C/C=Nc3ccccc3)c(=O)[nH]c2=O)c1 | 178% | 5% | -12% | -7 | -20% | 4%
Nc1ccccc1O.O.O=C(O)[C@H]1[O][Sb][O][C@H]1C(=O)O | 5%[14.2 µM] | . | 3.2µM* | . | . | .
CCOc1ccc(C(C)=O)cc1Cc1c(O)[nH]c(=S)[nH]c1=O | . | . | . | -2 | . | 45µM*
CC12C=CC(=O)C=C1CCC1C2=CCC2(C)C1CC[C@@H]2C(=O)CN1CCN(c2cc(N3CCCC3)nc(N3CCCC3)n2)CC1 (stereo partly specified) | 15% | . | ? | -38* | . | ?
O=c1[nH]c(=O)n(CCc2ccc(F)cc2)c(O)c1C=NCc1ccc2c(c1)OCO2 | 3% | -4%[46.1 µM] | 11% | -1 | -3% | ?
N[C@H](Cn1ccc(=O)c(O)c1)C(=O)O | 6% | . | -3% | 2 | 5% | -3%
O=C(O)Cc1ccc([N+](=O)[O-])cc1[N+](=O)[O-] | -1%[14.2 µM] | . | -6%[13.5 µM] | . | . | .
CC1CCCN(C(=O)CCl)C1 (stereo unspecified) | -9% | 7% | 0.63µM* | 1 | -2% | 0%
O=C1C2CCN(CC2)[C@@H]1Cc1ccc2ccccc2c1O | 8% | 2%[46.1 µM] | 2% | -43* | -23% | ?
O=c1cc(C(F)(F)F)c2cc3c4c(c2o1)CCCN4CCC3 | 13µM* | -11%[46.1 µM] | -3% | -2 | -10% | -7%
CCCC[N+]12C3CC(C(CC)[C@H]1O)[C@@H]1C(O)C4(C[C@@H]12)c1ccccc1N(C)C34 (stereo partly specified) | -1% | . | 0% | 2 | -20% | 1%
CSc1nc(N)c(N=Nc2ccc([As](=O)(O)O)cc2)c(=O)[nH]1 | -10% | -15% | 8.9µM* | 1 | -15% | 2.8µM*
CCc1ccc(-n2c(O)c(/C=N/NC(=O)c3ccncc3)c(=O)[nH]c2=O)cc1 | 14% | 12% | ? | 4 | 11µM* | 22%
CC(=O)OC1C[C@]2(C)C(C(C)=O)CCC2C2CCC3=CC(=O)CC[C@@]3(C)C12 (stereo partly specified) | 2% | . | ? | 3 | -5% | 11%
CCCCOC(C)=O | -3% | . | ? | . | . | .
O=c1c2ccccc2nc(/C=C/c2cccnc2)n1Cc1ccccc1 | 1% | 17% | 5µM* | 0 | 7.9µM* | 32µM*
CCCCCCCCCCCC[N+](C)(C)CCOc1ccccc1 | 16% | . | 14µM* | . | . | 50µM*
OC[C@@H]1[C@@H](O)[C@H](O)[C@H]2[C@@H](O)CCN21 | . | . | . | 1 | . | 0%
COc1ccc(N2C(=O)/C(=C/c3ccc(OC)c(OC)c3)C(=O)NC2=S)cc1 | . | . | . | 0 | . | -94%
O=C(CN1CCCCC1)c1cccc(Br)c1 | 1% | -2%[46.1 µM] | 1.4µM* | -1 | -3% | -2%
N[C@@H](Cc1ccccc1)P(=O)(O)O | -2%[14.2 µM] | . | -1%[13.5 µM] | . | . | .
O=C1NC(=O)N(c2cccc(Br)c2)C(=O)/C1=C/c1ccsc1 | 54% | -18% | ? | -6 | -20% | 20µM*
CCNC(=S)NCCC1=c2ccccc2=N/C1=C\c1c(O)n(C)c(=O)n(C)c1=O | 20% | ? | ? | -9 | -3% | 16µM*
SMILES | RGS12 GoLoco inh | NPSR antag | ALDH1A1 inh | FBPA coupling cs | JMJD2E inh | Sfp PPTase inh
CCN1CCN(P2(=O)C=C(c3ccccc3)OC(c3ccccc3)=C2)CC1 | 11% | 0%[46.1 µM] | 14µM* | -2 | 9% | -10%
O=C(COc1ccccc1)N1CCN(Cc2c[nH]c3ccccc23)CC1 | -2% | 8%[46.1 µM] | 10% | 3 | -6% | 1%
CSc1ccc(C(=O)C(C)(C)N2CCOCC2)cc1 | 1% | -16%[46.1 µM] | 8.9µM* | -2 | -3% | 8%
C[C@H](N)C(=O)N[C@@H](C)C(=O)N[C@@H](Cc1ccccc1)C(=O)CCl | -2% | . | -16% | . | . | 17%
COP(=S)(OC)Oc1nc(Cl)c(Cl)cc1Cl | . | . | . | 4 | . | ?
CC[N+](C)(CC)CCCCOc1ccc2c(c1)C(=O)c1cc(OCCCC[N+](C)(CC)CC)ccc1-2 | 11µM* | -39% | . | -1 | -18% | 14µM*
CC[C@@H]1CN2CCc3cc(OC)c(OC)cc3[C@H]2C[C@@H]1C[C@@H]1NCCc2cc(O)c(OC)cc21 | 7%[21.6 µM] | . | 0%[20.9 µM] | 1 | -10%[25.5 µM] | 2%
COC(=O)COc1ccc(/C=C2\C(=O)NC(=S)N(c3ccc(C)cc3)C2=O)cc1OC | . | . | . | 5 | . | 40µM*
CCCN(CCC)CCc1ccc(O)c(O)c1 | 9% | 2%[46.1 µM] | 5% | . | 20µM* | -24%
O=C(c1ccco1)c1cn(Cc2ccccc2Cl)c2ccccc12 | -3% | 10µM* | ? | -1 | ? | ?
CNCCc1c[nH]c2ccccc12 | 11% | 15% | 18µM* | 3 | ? | 21%
O=C1NC(=S)NC(=O)C1=Cc1cccc2cc3ccccc3cc12 | -7%[14.2 µM] | ? | ? | 0 | -5% | 25µM*
CC(CCC(=O)O)C1CCC2C3C(=O)CC4CC(=O)CC[C@@]4(C)C3CC(=O)[C@]12C (stereo partly specified) | -4% | . | -5% | 0 | 2% | 8%
Nc1ccccc1Cl | 50µM* | . | -3% | . | . | .
O=C(O)c1cc[c]([Hg][S]c2ncnc3nc[nH]c23)cc1 | 0.63µM* | . | 0.89µM* | . | . | .
C=CC(=O)OCC | -2% | . | 8% | . | . | .
CC(C)C[C@H](NC(=O)CNC(=O)[C@H](CCC(N)=O)NC(=O)[C@H](Cc1ccc(O)cc1)NC(=O)[C@@H](NC(=O)[C@H](Cc1ccc(O)cc1)NC(=O)CNC(=O)[C@@H](N)CCCN=C(N)N)C(C)C)C(=O)O | . | . | . | 7 | . | 0%
C=CCn1c(O)c(/C(CC)=N/NC(=S)Nc2ccccc2)c(=O)[nH]c1=O | 2% | -15% | 18µM* | -2 | ? | 22µM*
COc1cc2c(c(OC)c1OC)-c1ccc(O)c(=O)cc1[C@@H](NC(C)=O)CC2 | 10% | . | -7% | 0 | 11µM* | -27%
C[C@@]12CCC(=O)C=C1C=C[C@H]1[C@H]3CC[C@](O)(CCC(=O)O)[C@]3(C)CC[C@@H]12 | 8%[21.6 µM] | . | 13%[20.9 µM] | 3 | 6%[25.5 µM] | 21%
CCN1C[C@]2(COC)CC[C@H](OC)[C@@]34C5C[C@@H]6[C@@H](OC)C[C@@]7(OCO[C@@]7([C@@H](O)C23)[C@@H]14)C5[C@H]6OC (stereo partly specified) | 0% | . | 1% | . | . | 7%
O=C1NC(=O)N(Cc2ccco2)C(=O)/C1=C/c1cccn1CCOc1ccccc1Cl | 3% | -34% | -4% | 6 | 2% | -10%
